Structures are written as SMILES. Out of some 120,000 compounds screened, about 55 (0.05%) were called active. The list comes from a sample in which actives are over-represented; it also holds similar structures and randomly drawn compounds. A number with no mark means an inactive call. Cut-off read from the data, not from the text of the source: active = inhibition above about 25% (passing the limit was not always enough); inactive = the rest.

These results are taken from PubChem BioAssay AID485395 (ICCB-Longwood Screening Facility, Harvard Medical School, 2010).

In this assay the test system is replicative DNA helicase (DnaC/DnaB), Staphylococcus aureus. Kind of assay: S. aureus DnaC helicase unwinding inhibition – biochemical, fluorescence unwinding readout, primary screen (AID 485395).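 Note: 0% = mean of negative control wells and 100% = mean of positive control wells.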 The settings on record: purified S. aureus helicase, fluorescence unwinding assay; active compounds read high; concentration not given here.
Take `CC(C)Cn1c(SCC(=O)Nc2ccccc2)nc2ccccc21`: the inhibition is 14%.

In the case of `COc1cc(OC)c(OC)cc1CN1CCN(c2ccccc2F)CC1`, the inhibition was 10%.

As to `Cc1sc2nc(CN3CCCC3)nc(NC(C)C)c2c1C`, the inhibition is -5%.

In the case of `COc1ccc(Cc2nn3c(C(C)(C)C)nnc3s2)cc1OC`, the inhibition was -4%.

On to `CC(C)(C)NC(=O)C(C)(C)Oc1ccc(Cl)cc1`, for which the inhibition was -13%.

On to `N#Cc1ccc(NC(=O)/C=C/c2ccccc2)cc1`, for which the inhibition was 4%.

For the molecule `COCC(C)n1c(C)cc(C2=NNC(=Nc3ccc(F)cc3F)SC2)c1C` (stereo not drawn), the inhibition is 16%.

For `CC(C)N(C(=O)CSc1nnc2sc3ccccc3n12)C(C)C`, the inhibition was 7%.

Regarding `CC1(C)CCCC2=C1CC1C(=O)N(CCC[N+](C)(C)C)C(=O)C1C2` (stereo not drawn), the inhibition was 6%.

Take `COc1cccc(N=Nc2c(O)[nH]c(=O)[nH]c2=O)c1`: the inhibition was 7%.

With `COc1ccccc1/C=C1\SC(=O)N(c2ccccc2)C1=O`, the inhibition is -8%.

`CC(C)c1ccccc1N=Cc1ccc2c(c1)OCO2`: the inhibition is -15%.

On to `COc1ccc2c(=O)c(-c3ccc(F)cc3)coc2c1`, for which the inhibition was 0%.

Turning to `CCCN(CC1CC1)C(=O)CSc1nc(N)cc(N)n1`, the inhibition is 27%.

For `O=S1(=O)CCC(N=Cc2cn(-c3ccccc3)nc2-c2ccccc2)C1` (stereo not drawn), the inhibition was 10%.

Turning to `COc1cccc(C2NC(=O)NC(C)=C2C(=O)c2ccccc2)c1` (stereo not drawn), the inhibition was -13%.

Consider `CCOc1nc(NC(=O)NC(=O)c2cccs2)nc(-c2ccccc2)n1`, for which the inhibition was 11%.

As for `CCOC(=O)c1c2c(n(-c3ccccc3)c1N)OC(=N)C(C#N)C2c1ccc(Br)cc1` (stereo not drawn), the inhibition was -19%.

Consider `CC1=NN(C(N)=S)C(=O)C1`, for which the inhibition was -7%.

As to `O=C1NC(c2ccccn2)Nc2sc3c(c21)CCCC3` (stereo not drawn), the inhibition is 9%.

Regarding `C1=C(c2ccccc2)Nc2ncnn2C1c1ccco1` (stereo not drawn), the inhibition is -1%.

Turning to `CC1(C)CC(NS(C)(=O)=O)CC(C)(C)N1O`, the inhibition is 20%.

As to `CCC(Sc1nnc(-c2cc3occc3n2C)n1-c1ccccc1C)C(=O)Nc1ccc(C)cc1` (stereo not drawn), the inhibition is 10%.

`Cn1cc(SC(=N)N)c2ccccc21`: the inhibition was -12%.

Consider `c1ccc(CCNCc2cn[nH]c2-c2cccs2)cc1`, for which the inhibition was -16%.

With `Cc1cnc(C(=O)Nc2ccc(S(=O)(=O)NC(C)C)cc2)cn1`, the inhibition was -1%.

For `c1ccc(-n2nnnc2N2CCCC2c2nc3ccccc3s2)cc1` (stereo not drawn), the inhibition was -12%.

`CC1CCC(C(=O)NC(C(=O)N2CCN(Cc3ccccc3)CC2)C(C)C)CC1` (stereo not drawn): the inhibition is 0%.

`Cc1nc(SCC(=O)N2CCCC2)c2c(=O)n(C)c(=O)n(C)c2n1`: the inhibition is 0%.

`CCN(CC)C(=O)c1ccc(CS(=O)c2cccc(Cl)c2)o1` (stereo not drawn): the inhibition was 24%.

Turning to `COCCN1Cc2cccc(C(=O)NCc3ccco3)c2C1=O`, the inhibition was -9%.

`c1csc(-c2csc(Cc3nc(-c4cccs4)cs3)n2)c1`: the inhibition is 36%.

Regarding `Cc1nc(-c2ccccc2)sc1C(=O)NCC1CCCO1` (stereo not drawn), the inhibition is -20%.

On to `Clc1cccc2c(N3CCN(Cc4ccccc4)CC3)cnnc12`, for which the inhibition is 17%.

In the case of `Cn1c(-c2ccco2)nn(C2CC(=O)C3OCC2O3)c1=S` (stereo not drawn), the inhibition is -1%.

As to `CCOC(=O)Cc1sc(NC(C)=O)nc1-c1ccccc1`, the inhibition was -9%.

Regarding `OCc1nc2ccccc2n1CC1CC1(Cl)Cl` (stereo not drawn), the inhibition is -17%.

Regarding `NS(=O)(=O)c1ccc(CNC(=O)c2cccc3cccnc23)cc1`, the inhibition is -13%.

For the molecule `CCOc1cccc(C(=O)NN2CCOCC2)c1`, the inhibition is -7%.

With `Cc1ccc(C)c(C(C)NC(=O)Cc2c(C)noc2C)c1` (stereo not drawn), the inhibition was -13%.

For the molecule `Cc1ccc(O)c(NC(=O)c2cccs2)c1`, the inhibition was 8%.

Regarding `Cc1ccc(CN(C)C(=O)c2n[nH]c3ccccc23)o1`, the inhibition is -4%.

For the molecule `COc1ccc(S(=O)(=O)NCCn2ccc3ccccc32)cc1`, the inhibition was -14%.

On to `CC1CC(C)CN(C(=O)c2ccc3c(c2)N(C)C(=O)/C(=C/c2cccc(Cl)c2)S3)C1` (stereo not drawn), for which the inhibition is -10%.

Turning to `CCN(CC)c1nc(-c2ccccc2O)nc2ccccc12`, the inhibition is -3%.

Take `COc1ccc(C(=O)CSC2=C(C#N)C(C)(C)C(C#N)=C(N)N2)cc1`: the inhibition was -9%.

On to `CC(C)c1ccc(N=Cc2cccs2)cc1`, for which the inhibition was 21%.

For `COc1ccc(/C=C2\Oc3ccccc3N(CC(=O)N3CCOCC3)C2=O)cc1`, the inhibition is 5%.

In the case of `O=C(Nc1cccc(C(F)(F)F)c1)/C(=C\c1cccnc1)NC(=O)c1cccs1`, the inhibition was -22%.

`Cc1ccccc1NC(=O)CSc1nc2ccc(N)cc2s1`: the inhibition is -1%.

Take `CC(C)C(NC(=O)c1ccco1)C(=O)N1CCC(Cc2ccccc2)CC1` (stereo not drawn): the inhibition was -7%.

For `CCN(Cc1ccc(Cl)s1)Cn1c(CO)nc2ccccc21`, the inhibition was -6%.

With `NC(=O)C12CC3CC(CC(Cl)(C3)C1)C2`, the inhibition is -9%.

Regarding `NC(=O)COC(=O)/C=C/c1ccc(S(=O)(=O)N2CCOCC2)cc1`, the inhibition is -10%.

Take `CC1(C)C=C(C(=O)N2CCCCC2)C(C)(C)N1`: the inhibition is 5%.

On to `CCOc1ccc2nc(NC(=O)c3ccccc3OC)sc2c1`, for which the inhibition is -8%.

In the case of `Cc1cc(C)c2nc3nc(C)cc(C)c3c(N)c2c1`, the inhibition is 77% (active).

As to `CCCc1nnc(SCC(=O)N2CCCC2)n1CCOC`, the inhibition is 3%.

Turning to `Cc1nc2ncnn2c(C)c1CCC(=O)N(Cc1cccnc1)c1ccc2c(c1)OCO2`, the inhibition was -82%.

As to `COc1ccc(C(CC(=O)O)NS(=O)(=O)c2ccccc2F)cc1OC` (stereo not drawn), the inhibition was -3%.

As to `O=C(O)c1cccc(S(=O)(=O)NCC(F)(F)F)c1`, the inhibition is 18%.

With `Cc1ccc2[nH]c(=O)c3cc(C(=O)N4CCCc5ccccc54)sc3c2c1`, the inhibition was 8%.

In the case of `NC(=O)C1CCN(C(=O)CSCc2ccc(Br)cc2)CC1`, the inhibition is 5%.

Turning to `COc1ccc(OC)c(NC(=O)CSc2nccn2-c2cccc(Cl)c2)c1`, the inhibition is 3%.

With `CC(=O)N1CCc2c(sc3c2c(=O)n(Cc2ccccc2)c(=O)n3Cc2cccc(C)c2)C1`, the inhibition was -4%.

Turning to `CCn1nc(C(=O)OCCCCN2C(=O)c3ccccc3C2=O)c2ccccc2c1=O`, the inhibition was -20%.

`CN(C)c1ccc(NC(=O)CSc2nnc(C3CC3)n2N)cc1`: the inhibition is -15%.

Consider `O=C(COC(=O)c1ccc(N2CCCC2=O)cc1)c1ccc(OC(F)F)cc1`, for which the inhibition is -5%.

In the case of `COc1ccc(NC(=O)CCCn2nnc3ccccc3c2=O)cc1`, the inhibition is -14%.

As to `O=C(N/N=C/c1c(-c2ccccc2)nc2sccn12)c1ccc2ccccc2n1`, the inhibition is 15%.

For `COc1ccc(/C=C2\Oc3cc(OC(=O)c4ccc(F)cc4)ccc3C2=O)cc1`, the inhibition is 5%.

As for `N#CNc1nc2ccccc2nc1Cl`, the inhibition is 2%.

In the case of `NC(=O)CN1CCN(Cc2cccc3ccccc23)CC1`, the inhibition was 3%.

Consider `O=C(COC(=O)C12CC3CC(CC(Br)(C3)C1)C2)NC1CC1`, for which the inhibition is 8%.

Take `COC(CNC(=O)c1c[nH]c2ccc(S(=O)(=O)N(C)c3ccc(C(C)C)cc3)cc2c1=O)OC`: the inhibition is -3%.

Consider `CCOc1ccc(CCNC(=O)Nc2ccc(C)c(C)c2)cc1OCC`, for which the inhibition is -3%.

Turning to `Cc1occc1-c1nnc(SCc2ccc(C(C)(C)C)cc2)n1N`, the inhibition is -3%.

`Cc1cc(C)cc(NC(=O)N2CCC3(CC2)OCCO3)c1`: the inhibition is 24%.

As for `O=S1(=O)CCC(n2nnnc2-c2ccc(Cl)cc2)C1` (stereo not drawn), the inhibition is 13%.

For `CCc1ccccc1NC(=O)Cn1ncc2c(=O)oc3ccccc3c21`, the inhibition was 4%.

For the molecule `CN1CCN(C(=O)c2ccc(-c3ccc(Br)cc3)o2)CC1`, the inhibition is -25%.

As for `CN(Cc1ccccc1)S(=O)(=O)c1ccc2c3c(cccc13)C(=O)N2`, the inhibition is 5%.

Take `Cc1cc(=O)n(-c2cccc(C(F)(F)F)c2)[nH]1`: the inhibition is -1%.

As for `Cc1nc(-c2cccs2)sc1C(=O)Nc1ccccc1`, the inhibition was -5%.

As to `O=S1(=O)CC=C(S(=O)(=O)c2ccccc2)C1`, the inhibition is 2%.

Regarding `CCOc1ccc(NC(=O)Cn2c(=O)n(CC(=O)NC3CCCC3)c(=O)c3ccccc32)cc1`, the inhibition was -11%.

For `CCOC(=O)c1cnc2c(C)cc(C)cc2c1NCCN(C)C`, the inhibition was 13%.

On to `CC(Sc1nncn1C)C(=O)NCCC1=CCCCC1` (stereo not drawn), for which the inhibition was 9%.

On to `CCN(C(=O)Cc1noc2ccccc12)c1cc(OC)ccc1OC`, for which the inhibition was 9%.

Take `CCSc1nnc(SCC(=O)c2ccc(OC)cc2OC)s1`: the inhibition was -4%.

As to `CN(C)CCCNc1c(N)c(=O)oc2ccccc12`, the inhibition is 27%.

For the molecule `Nc1cc(N)cc(C(F)(F)C(F)(F)C(F)(F)F)c1`, the inhibition is 23%.

Regarding `CCOC(=O)N1CCC(NC(=O)Cn2ncc3c(=O)oc4ccc(C)cc4c32)CC1`, the inhibition was 14%.

For `N#CCCn1cc(/C=c2\sc3nc4ccccc4n3c2=O)c(-c2ccc(F)cc2)n1`, the inhibition was 4%.

For `CCOCc1c[nH]c(=O)[nH]c1=O`, the inhibition was 4%.

Consider `CCOC(=O)c1c(Cc2cccc(C)c2)c[nH]c1-c1ccccc1`, for which the inhibition is 9%.

Turning to `O=C(O)c1cccc(N2C(=O)/C(=C\c3ccc4c(c3)OCO4)SC2=S)c1`, the inhibition is 15%.

With `CCCCSc1nc2ccccc2[nH]1`, the inhibition is -5%.
